Measured values taken from PubChem BioAssay (Tox21).
Inconclusive results are not listed. Active and inactive are the calls of the source. Calls follow the shape of the dose curve; as a rule, active = well fitted cell-killing curve with a large enough effect in the repeat runs; inconclusive = weak or mixed curves; inactive = flat fitted curve, though single readings scatter.

Assay: qHTS RealTime-Glo MT Cell Viability Assay in HepG2 cells - 16 hour (AID 1224885); also: nearly all actives have a fitted effect of over 50% in size
Details: RealTime-Glo luminescence; series mostly up to 76.8 µM; activity change, negative = cytotoxic: at the top concentration
Excerpt: U.S. Tox21 Program National Center for Advancing Translational Sciences [NCATS] NIH Chemical Genomics Center [NCGC] U.S. Environmental Protection Agency [EPA] National Institutes of Environmental Health Sciences [NIEHS] National Toxicology Program [NTP] U.S. Food and Drug Administration [FDA] Tox21 Assay Overview: Measure of cell viability is critical in the cell-base assay. Analysis of cell viability is necessary for the characterization of cell responses to cytotoxic drugs and environmental stress. A RealTime-Glo MT Cell Viability Assay to monitor cell viability in real time of continues cell culture during 40 hours of compound treatment was used to screen Tox21 10K library compounds in HepG2 cells. The RealTime-Glo MT Cell Viability Assay is a nonlytic, homogeneous, bioluminescent method to measure cell viability in real time using a simple, plate-based method. The assay involves adding NanoLuc luciferase and a cell-permeant prosubstrate to cells in culture. Viable cells reduce the proprietary prosubstrate to generate a substrate for NanoLuc luciferase. This substrate diffuses from cells into the surrounding culture medium, where it is rapidly used by the NanoLuc Enzyme to produce a luminescent signal. The signal correlates with the number of viable cells, making the assay well suited for cytotoxicity studies.
Tox21 Assay Protocol Summary: The mixture of HepG2 cell suspension and reagents were dispensed at 600cells/6 ul/well in 1536-well tissue culture treated black solid bottom plates using a Multidrop dispenser. After the assay plates were incubated at a 37 C/5% CO2 incubator for 5 hours, 23 nL of compounds dissolved in DMSO, positive and negative controls was transferred to the assay plate by a pintool work station. The plates were incubated at 37 C for 40 hours. The luminescence intensity were measured at 0h, 8h, 16h, 24h, 32h and 40h time points using ViewLux plate reader during compound treatment.
% is scaled to controls: 0 for no effect and ±100 for the full control effect; potency is read from the fitted curve at half-maximal effect.

Row | Compound | Potency | activity change, negative = cytotoxic
1 | CCCCOc1ccc(C(=O)CCN2CCCCC2)cc1 | 23.9 µM (active) | –
2 | C/C=C/c1ccc(OC)c(OC)c1 | – | 2.8% (inactive)
3 | Cc1ccc(O)cn1 | – | 1.83% (inactive)
4 | Clc1ccc(C(c2ccccc2Cl)C(Cl)Cl)cc1 (stereo not given) | – | -8.28% [at 35.3 µM] (inactive)
5 | CCN(CC)CCOc1ccc(C(O)(Cc2ccc(Cl)cc2)c2ccc(C)cc2)cc1 (stereo not given) | 23.9 µM (active) | –
6 | O=C=NCc1cccc(CN=C=O)c1 | – | 0.437% [at 15.8 µM] (inactive)
7 | CCCCOC(=O)C(C)CC (stereo not given) | – | 4.86% (inactive)
8 | CCC1(c2cnc[nH]2)Cc2ccccc2C1 | – | 3.78% [at 35.3 µM] (inactive)
9 | COc1cc(C(C)C)c2c(c1)S(=O)(=O)N(COc1cc(=O)n3cccc(OCCN4CCCCC4)c3n1)C2=O | – | -16.4% [at 15.8 µM] (inactive)
10 | CN(C)CCN1CCOCC1 | – | -3.92% (inactive)
11 | C=CC(=C)CCC=C(C)C | – | -9.45% (inactive)
12 | CCCCCCCCCCCC(=O)N(CC)CC | – | -8.62% (inactive)
13 | CC(C)OC(=O)c1cc(C(=O)OC(C)C)cc([N+](=O)[O-])c1 | – | -8.26% (inactive)
14 | c1cc(OCC2CO2)cc(OCC2CO2)c1 (stereo not given) | – | -7.93% (inactive)
15 | CN(Cc1cc(Br)cc(Br)c1N)C1CCCCC1 | – | -18.7% [at 35.3 µM] (inactive)
16 | COc1cccc(O)c1 | – | 3.19% (inactive)
17 | CCC1CCCCC1 | – | -3.72% (inactive)
18 | CCCCCCCCCCCCCC[n+]1ccccc1 | 21.9 µM (active) | –
19 | O=C1OC(=O)c2cccc3cccc1c23 | – | -7.61% (inactive)
20 | O=C(O)CCn1c2c(c3ccccc31)C[C@H](NS(=O)(=O)c1ccc(F)cc1)CC2 | – | 0.177% [at 35.3 µM] (inactive)

Row | Compound | Potency | activity change, negative = cytotoxic
21 | S=P(N1CC1)(N1CC1)N1CC1 | – | 4.97% (inactive)
22 | C1CC(COCC2CO2)CCC1COCC1CO1 (stereo not given) | – | -0.194% (inactive)
23 | CC(C)c1cccc(C(C)C)c1N1C(=O)c2ccc(O)cc2C1=O | 49 µM (active) | –
24 | CC(=O)O[C@@H]1C[C@@H]2CC[C@@]1(C)C2(C)C | – | -0.0728% (inactive)
25 | C=C(C)CCCC | – | 1.68% (inactive)
26 | O=C[C@H](O)[C@H](O)[C@H](O)CO | – | 1.56% (inactive)
27 | Oc1ccc(-c2ccc(O)cc2)cc1 | – | -2% (inactive)
28 | C/C=C/C=N/NC(=O)c1ccncc1 | – | 0.306% [at 35.3 µM] (inactive)
29 | O=C(O)Cc1ccc(OCCNC[C@H](O)c2ccccc2)cc1 | – | 2.51% [at 35.3 µM] (inactive)
30 | COc1nccnc1CC(C)C | – | -5.1% (inactive)
31 | CCCN(CCc1cccs1)[C@H]1CCc2c(O)cccc2C1 | – | -19% [at 35.3 µM] (inactive)
32 | C[Si](C)(C)Cl | – | 1.68% (inactive)
33 | CCN(CC)c1cccc(C)c1 | – | -2.21% (inactive)
34 | CC(=O)C=O | – | 0.429% (inactive)
35 | CCCCCCCC/C=C\CCCCCCCC(=O)OCCOC(=O)CCCCCCC/C=C\CCCCCCCC | – | 26.6% (inactive)
36 | CC(=O)OC1CCCCC1 | – | -9.59% (inactive)
37 | CC1=C(/C=C/C(C)=C/C=C/C(C)=C\C=O)C(C)(C)CCC1 | – | -14% (inactive)
38 | OCCCS | – | 2.38% (inactive)
39 | Cc1ccc2ccc3cccc4ccc1c2c34 | – | -3.65% (inactive)
40 | CCOC(=O)CN | – | -2.28% (inactive)
